In paper PMC5700166 one finds binding signal data, which are given here for 37 sequences.

Assay [1] deals with T1, GST-Nv-NF-kB (Ser allele) (Nematostella vectensis, UniProt A7UNT2 2-411).
T1 sequence: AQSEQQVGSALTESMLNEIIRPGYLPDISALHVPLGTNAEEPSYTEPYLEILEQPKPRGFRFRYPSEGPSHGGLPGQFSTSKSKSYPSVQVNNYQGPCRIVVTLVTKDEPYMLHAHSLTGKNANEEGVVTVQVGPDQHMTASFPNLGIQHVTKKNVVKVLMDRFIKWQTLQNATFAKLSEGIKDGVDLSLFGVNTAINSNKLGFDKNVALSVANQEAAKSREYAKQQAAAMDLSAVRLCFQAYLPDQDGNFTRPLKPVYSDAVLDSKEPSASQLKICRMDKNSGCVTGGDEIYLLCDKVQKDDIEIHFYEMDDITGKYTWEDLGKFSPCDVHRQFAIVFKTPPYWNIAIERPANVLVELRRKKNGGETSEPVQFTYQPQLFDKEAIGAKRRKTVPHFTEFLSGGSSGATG
Nature of the assay: protein-binding microarray (PBM); PBM: ~300 nM protein, 6 mM HEPES pH 7.8, 80 mM KCl, 0.5 mM EDTA, 0.5 mM EGTA, 6% glycerol, 35 ng/ul poly-dIdC, 1% milk, 1 h, room temperature; Ap Aiptasia and Nv Nematostella (sea anemones) / Co Capsaspora / Aq Amphimedon (sponge) / Dm Drosophila / Hu human; RHD is the Rel homology domain; high values mean tight binding. The settings on record: dsDNA, one strand shown.

A further assay deals with GST-Hu-p50 (Homo sapiens, UniProt P19838 7-356). The description is as above. The settings on record: dsDNA, one strand shown.
Chain of GST-Hu-p50 (P19838 7-356): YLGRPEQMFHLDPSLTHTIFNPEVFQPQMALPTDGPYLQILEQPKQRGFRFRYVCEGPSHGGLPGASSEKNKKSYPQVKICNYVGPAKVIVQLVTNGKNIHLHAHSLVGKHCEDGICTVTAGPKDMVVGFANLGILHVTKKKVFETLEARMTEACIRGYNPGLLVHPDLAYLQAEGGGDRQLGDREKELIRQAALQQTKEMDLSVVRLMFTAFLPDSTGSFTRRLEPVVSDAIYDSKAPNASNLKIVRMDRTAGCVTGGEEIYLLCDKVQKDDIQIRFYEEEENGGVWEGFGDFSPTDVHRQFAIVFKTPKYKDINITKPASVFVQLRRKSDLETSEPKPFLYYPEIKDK

For the sequence “CCGATTAACATCAAGGTACCCCCTGATGTTAATCGGGTCTTGATTCGCTTGACGCTGCTG”, the binding signal in assay [1] came to 3.84 z-score; with GST-Hu-p50, 3.34 z-score.

Take “CCGATTAACATCAGGGGAGGTACTGATGTTAATCGGGTCTTGATTCGCTTGACGCTGCTG”: the values for the binding signal (in assay [1]; with GST-Hu-p50) were 4.46 z-score and 3.17 z-score, respectively.

Turning to “CCGATTAACATCAAATTCCCGTATGATGTTAATCGGGTCTTGATTCGCTTGACGCTGCTG”, the binding signal in assay [1] is 4.51 z-score; with GST-Hu-p50, 3.02 z-score.

Turning to “CCGATTAACATCAGGAATATTCCTGATGTTAATCGGGTCTTGATTCGCTTGACGCTGCTG”, the binding signal worked out at 1.09 z-score in assay [1] and 1.36 z-score in the assay with GST-Hu-p50.

As for “CCGATTAACATCAGGGGGTAATATGATGTTAATCGGGTCTTGATTCGCTTGACGCTGCTG”, the binding signal in assay [1] was found to be 5.13 z-score; with GST-Hu-p50, 4.43 z-score.

Consider “CCGATTAACATCAAATTCCCAAATGATGTTAATCGGGTCTTGATTCGCTTGACGCTGCTG”, for which the binding signal in assay [1] is 3.82 z-score; in the assay with GST-Hu-p50, 3.01 z-score.

As for “CCGATTAACATCAGAAGTTCCCATGATGTTAATCGGGTCTTGATTCGCTTGACGCTGCTG”, the binding signal is 1.1 z-score in assay [1] and 1.09 z-score with GST-Hu-p50.

With “CCGATTAACATCACGGGACTTCCTGATGTTAATCGGGTCTTGATTCGCTTGACGCTGCTG”, the values for the binding signal (in assay [1]; with GST-Hu-p50) were 4.98 z-score and 4.6 z-score, respectively.

For “CCGATTAACATCAGGTAATCCCATGATGTTAATCGGGTCTTGATTCGCTTGACGCTGCTG”, the binding signal in assay [1] came to 2.09 z-score; with GST-Hu-p50, 1.44 z-score.

As to “CCGATTAACATCAGGTAATTCCATGATGTTAATCGGGTCTTGATTCGCTTGACGCTGCTG”, the binding signal in assay [1] is 3.72 z-score; with GST-Hu-p50, 2.14 z-score.

Turning to “CCGATTAACATCACCCATGGGAATGATGTTAATCGGGTCTTGATTCGCTTGACGCTGCTG”, the binding signal in assay [1] stood at 1.02 z-score; with GST-Hu-p50, 1.43 z-score.

As to “CCGATTAACATCAGGGGGAGTGATGATGTTAATCGGGTCTTGATTCGCTTGACGCTGCTG”, the binding signal turned out to be 4.81 z-score in assay [1] and 4.48 z-score with GST-Hu-p50.

Regarding “CCGATTAACATCACAAAACTCCCTGATGTTAATCGGGTCTTGATTCGCTTGACGCTGCTG”, the binding signal in assay [1] worked out at 6.52 z-score; in the assay with GST-Hu-p50, 4.95 z-score.

On to “CCGATTAACATCAGGGAAACCCATGATGTTAATCGGGTCTTGATTCGCTTGACGCTGCTG”, for which the binding signal was found to be 3.84 z-score in assay [1] and 3.11 z-score with GST-Hu-p50.

For the sequence “CCGATTAACATCATGCGGGAAAATGATGTTAATCGGGTCTTGATTCGCTTGACGCTGCTG”, the binding signal in assay [1] was 4.76 z-score; with GST-Hu-p50 it was 2.69 z-score.

On to “CCGATTAACATCAGGGGATAAAATGATGTTAATCGGGTCTTGATTCGCTTGACGCTGCTG”, for which the results for the binding signal (in assay [1]; with GST-Hu-p50) were 6.05 z-score and 3.95 z-score, respectively.

For “CCGATTAACATCAGGAGAATCCCTGATGTTAATCGGGTCTTGATTCGCTTGACGCTGCTG”, the figures for the binding signal (in assay [1]; with GST-Hu-p50) were 1.07 z-score and 1.64 z-score, respectively.

Regarding “CCGATTAACATCACGTCCCCCCCTGATGTTAATCGGGTCTTGATTCGCTTGACGCTGCTG”, the binding signal is 4.17 z-score in assay [1] and 3.7 z-score with GST-Hu-p50.

As to “CCGATTAACATCAGGGCATACCCTGATGTTAATCGGGTCTTGATTCGCTTGACGCTGCTG”, the binding signal in assay [1] stood at 1.31 z-score; in the assay with GST-Hu-p50, 1.86 z-score.

Turning to “CCGATTAACATCAAGAAATTTCCTGATGTTAATCGGGTCTTGATTCGCTTGACGCTGCTG”, the results for the binding signal (in assay [1]; with GST-Hu-p50) were 1.55 z-score and 1.76 z-score, respectively.

With “CCGATTAACATCAGGGAAAGAACTGATGTTAATCGGGTCTTGATTCGCTTGACGCTGCTG”, the binding signal in assay [1] was 3.33 z-score; with GST-Hu-p50 it was 2.37 z-score.

In the case of “CCGATTAACATCAGGAAGTTCCCTGATGTTAATCGGGTCTTGATTCGCTTGACGCTGCTG”, the binding signal in assay [1] is 2.53 z-score; with GST-Hu-p50 it was 3.79 z-score.

On to “CCGATTAACATCACGGGATTTACTGATGTTAATCGGGTCTTGATTCGCTTGACGCTGCTG”, for which the binding signal was determined as 1.41 z-score in assay [1] and 2.12 z-score with GST-Hu-p50.

As to “CCGATTAACATCAAGGGGGTAAATGATGTTAATCGGGTCTTGATTCGCTTGACGCTGCTG”, the results for the binding signal (in assay [1]; in the assay with GST-Hu-p50) were 4.81 z-score and 4.37 z-score, respectively.

Turning to “CCGATTAACATCAGAATTCCCACTGATGTTAATCGGGTCTTGATTCGCTTGACGCTGCTG”, the binding signal came to 3.68 z-score in assay [1] and 3.3 z-score in the assay with GST-Hu-p50.

As to “CCGATTAACATCAAAATTCCCAATGATGTTAATCGGGTCTTGATTCGCTTGACGCTGCTG”, the values for the binding signal (in assay [1]; with GST-Hu-p50) were 4.95 z-score and 4.21 z-score, respectively.

On to “CCGATTAACATCAAGGACTTCCCTGATGTTAATCGGGTCTTGATTCGCTTGACGCTGCTG”, for which the binding signal in assay [1] amounted to 2.77 z-score; with GST-Hu-p50, 2.42 z-score.

Regarding “CCGATTAACATCAGTTCCCCCCATGATGTTAATCGGGTCTTGATTCGCTTGACGCTGCTG”, the binding signal in assay [1] was 5.19 z-score; with GST-Hu-p50 it was 4.95 z-score.

In the case of “CCGATTAACATCAGGGAAAAGGATGATGTTAATCGGGTCTTGATTCGCTTGACGCTGCTG”, the binding signal in assay [1] was found to be 4.08 z-score; with GST-Hu-p50, 1.47 z-score.

As to “CCGATTAACATCAGGGGTAAAACTGATGTTAATCGGGTCTTGATTCGCTTGACGCTGCTG”, the values for the binding signal (in assay [1]; with GST-Hu-p50) were 3.62 z-score and 3.28 z-score, respectively.

With “CCGATTAACATCAGGAATACCCCTGATGTTAATCGGGTCTTGATTCGCTTGACGCTGCTG”, the figures for the binding signal (in assay [1]; in the assay with GST-Hu-p50) were 4.15 z-score and 5.04 z-score, respectively.

Take “CCGATTAACATCACAACCCCCCCTGATGTTAATCGGGTCTTGATTCGCTTGACGCTGCTG”: the binding signal in assay [1] was determined as 4.57 z-score; in the assay with GST-Hu-p50, 4.53 z-score.

For the sequence “CCGATTAACATCAGGGACTTACCTGATGTTAATCGGGTCTTGATTCGCTTGACGCTGCTG”, the figures for the binding signal (in assay [1]; in the assay with GST-Hu-p50) were 5.49 z-score and 4.61 z-score, respectively.

As to “CCGATTAACATCACTGTTTTCCCTGATGTTAATCGGGTCTTGATTCGCTTGACGCTGCTG”, the binding signal was found to be 6.12 z-score in assay [1] and 3.14 z-score with GST-Hu-p50.

As for “CCGATTAACATCAGGGGAGAAAATGATGTTAATCGGGTCTTGATTCGCTTGACGCTGCTG”, the binding signal in assay [1] turned out to be 5.87 z-score; with GST-Hu-p50, 4.88 z-score.

“CCGATTAACATCATTGTCCCTTCTGATGTTAATCGGGTCTTGATTCGCTTGACGCTGCTG”: the binding signal came out at 3.35 z-score in assay [1] and 1.99 z-score with GST-Hu-p50.

With “CCGATTAACATCAAATTTTCCCATGATGTTAATCGGGTCTTGATTCGCTTGACGCTGCTG”, the figures for the binding signal (in assay [1]; with GST-Hu-p50) were 6.42 z-score and 4.19 z-score, respectively.
